Nrf2 ARE act: qHTS of Nrf2 Activators; AREc32 ARE-luciferase reporter (MCF7-derived line), luminescence, 24 h; Potency, µM (series often up to 46.1 µM), without a hit: at the top dose activation, most hits filed as activators; 410,000 tested, 0.31% active; AID 624171, 2012; note: potency is the fitted concentration of half-maximal effect; % of control where 0% means no effect; nearly all actives have a fitted effect of over 65% in size
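Cells of the AREc32 ARE-luciferase line are plated in OPTI-MEM containing 5% FBS and left overnight at 37 deg C. Compounds are pinned in, incubation continues 24 hr, and firefly luciferase signal is then measured.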
A549 tox: Nrf2 qHTS screen for inhibitors: counterscreen for cytotoxicity; 390,000 tested, 0.16% active; A549 ARE-Fluc cells, CellTiter-Fluor viability, 18-24 h; Potency, µM (top dose mostly 46 µM), without a hit: at the top dose activity change, negative = cytotoxicity, most hits filed as inhibitors; note: potency is the fitted concentration of half-maximal effect; % is set by controls: 0 for no effect and ±100 for the full control effect
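A549 ARE_Fluc cells in 5% FBS OPTI-MEM were exposed to compounds in concentration-response for 18-24 h at 37 deg C. Viability was read by CellTiter-Fluor fluorescence (Ex 405/Em 525) after 30 min, before the luciferase read.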
Nrf2 inh: Nrf2 qHTS screen for inhibitors; A549 ARE-Fluc reporter, luciferase luminescence, 18-24 h; Potency, µM (highest dose often 46 µM), for inactives: at the highest dose activity change, negative = inhibition, actives largely listed as inhibitors; 360,000 tested, 2.1% active; AID 504444, 2011; note: potency is the fitted concentration of half-maximal effect; % is set by controls: 0 for no effect and ±100 for the full control effect; nearly all actives have a fitted effect of over 60% in size
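Nrf2 activity is the BugLite luminescence, read 15 min after reagent at room temperature, following CellTiter-Fluor cytotoxicity readout (30 min, 37C). Compound titrations were applied for 18-24 h to 5000 A549 ARE_Fluc cells/well in 5% FBS OPTI-MEM.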
IL-2 act: qHTS of IL-2 Activators. IL-2 activation reporter assay, cell-based qHTS; stimulated with anti-CD3/CD4/CD28 beads; in transgenic mouse T cells. AID 652025, 2013. activation, % (series mostly up to about 46 µM). 360,000 tested, 0.065% active; in the data active = activation above about 50%; inconclusive = mostly about 30% to 49%; note: 0% is about no effect
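EGFP and DsRed fluorescence is measured by plate cytometry in unstimulated transgenic mouse T cells exposed to compound for 60 minutes, then stimulated 18 hours at 37 degrees C with anti-CD3/anti-CD4 beads plus anti-CD28.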
* = called active by the depositor; ? = inconclusive; nt = no result given; ! = a repeat was not active; [ ] = remark or other dose. Only some compounds are listed: those with a hit (about 2.3% of all), similar ones and a draw of the others. Unless noted, calls come from the whole dose curve; as a rule, active = well fitted curve in the direction sought with a large enough effect; inconclusive = small, poorly fitted or top-dose-only effect, or another doubt; inactive = no such curve, though single readings can be large; an effect the other way counts as inactive or inconclusive.

SMILES | Nrf2 ARE act | A549 tox | Nrf2 inh | IL-2 act
COc1ccc(OC)c(NC(=O)c2cc3c(n(-c4ccc(Cl)cc4)c2=O)CC(C)(C)CC3=O)c1 | 0.2% | 1.6% | 3.8% | nt
O=C(/C=C/Nc1ccccc1C(F)(F)F)c1ccco1 | 1.78µM* | -1.4% | ? | -0.5
CC1CN(c2sc(S(C)(=O)=O)nc2S(=O)(=O)c2ccc(Cl)cc2)CC(C)O1 (configuration not stated) | ? | -11.0% | -22.2% | -2.7
Cc1ccc(COC(=O)c2cc(S(=O)(=O)N3CCOCC3)ccc2C)cc1 | 0.4% | 9.6% | 16.4µM* | -0.5
CN(c1ccccc1)c1nc(N2CCCC2)nc(-n2ccnc2)n1 | -0.6% | -10.2% | -27.4% | 2.0
CCOC(=O)c1ccc(S(=O)(=O)N2CCN(C(=O)c3nn(C)c(=O)c4ccccc34)CC2)cc1 | -0.1% | 6.1% | 10.3% | 0.2
Cc1ccc(C(=O)Nc2nc(-c3ccccn3)cs2)s1 | 5.5% | -24.7% | -18.0% | -0.3
Cc1ccc(CNC(=O)CCN2C(=O)COc3ccc(C)cc32)cc1 | -0.7% | -2.5% | -12.0% | nt
COc1ccccc1OCC(=O)NNc1c2ccccc2nc2ccccc12 | 3.0% | ? | 20.6µM* | 0.4
CCc1ccccc1NC(=O)Cn1ccn(-c2cc(C)cc(C)c2)c(=O)c1=O | -4.0% | 4.3% | 13.8% | nt
COc1ccc(CNC(=O)c2ccc(-c3nc(CSc4ccccc4)c(C)o3)cc2)c(OC)c1 | 6.2% | 8.8% | 8.5% | nt
CN(C)c1ccc(C(CNS(=O)(=O)c2ccc(Cl)cc2)N2CCCC2)cc1 (configuration not stated) | 5.0% | 16.7% | nt | nt
COc1cc(NC(=O)NC(C)c2c(-n3cccc3)sc3c2CCN(C)C3)cc(OC)c1 (configuration not stated) | 7.7% | 1.2% | nt | nt
CSc1cccc(NC(=O)c2ccc(CN3CCc4ccccc4C3)cc2)c1 | 3.8% | -7.7% | ? | -0.4
O=C(Nc1sc2c(c1C(=O)O)CCCC2)c1cccs1 | 4.7% | ? | ? | 0.5
CCc1ccccc1N1CC(c2nc3ccccc3n2CCC2CCCCC2)CC1=O (configuration not stated) | -4.8% | ? | ? | nt
CSc1nc(-c2ccc(C)cc2)[nH]c1S(=O)(=O)c1ccccc1 | 2.6% | -10.5% | 18.4µM* | 0.8
COc1cc(OC)c2ccc(=O)oc2c1C(CC(=O)N1CCCC1)c1ccc2c(c1)OCO2 (configuration not stated) | 3.7% | -19.1% | 2.5% | -0.2
Cc1ccc(C(=O)Nc2nc(-c3ccco3)c(-c3ccco3)s2)o1 | 1.26µM* | -2.2% | -7.1% | 2.1
Cc1ccccc1Cc1c(C)nc2c(-c3ccccc3)c(C)[nH]n2c1=O | -0.7% | ? | 18.4µM* | nt
CNC(=O)c1ccc(Nc2nc(-c3ccccc3)nc3ccccc23)cc1 | 4.8% | -24.0% | 23.1µM* | -1.3
CC1=C(C(=O)Nc2ccccc2)C(c2ccncc2)n2nc(SCc3ccccc3)nc2N1 (configuration not stated) | -0.2% | -11.2% | -10.2%[9.27 µM] | nt
CN(c1cccc(NC(=O)c2ccc(N(C)S(=O)(=O)c3ccccc3)cc2)c1)S(C)(=O)=O | -0.3% | -14.8% | 14.6µM* | -0.9
CC(C)COc1ccc(C(=O)Nc2onc3c2CCCC3)cc1 | 8.0% | 3.6% | ? | nt
COc1cc(OC)cc(-c2cc3nc(C)c(CCC(=O)NCCc4cccc(C)c4)c(C)n3n2)c1 | -2.7% | -5.9% | 10.3µM* | nt
SMILES | Nrf2 ARE act | A549 tox | Nrf2 inh | IL-2 act
CCN(CC)S(=O)(=O)c1ccc(OC)c(NC(=O)c2ccc(N3CCCC3=O)cc2)c1 | -0.3% | -6.9% | -0.6% | 0.9
CCc1nc(N2CCN(C(=O)CCCl)CC2)c2c3c(sc2n1)CCCC3 | 2.4% | nt | nt | -1.5
Cc1ccc(-c2onc(C)c2C)cc1S(=O)(=O)N1CCOc2ccccc21 | 0.1% | 11.7% | ? | -1.2
COc1ccc(NS(=O)(=O)c2ccc(NC(=O)c3ccc(Br)cc3)cc2)nn1 | 4.6% | -4.4% | 20.6µM* | -0.8
O=C(Nc1ccn(Cc2c(F)c(F)c(F)c(F)c2F)n1)c1cccc(Cn2cc([N+](=O)[O-])cn2)c1 | 8.0% | -19.4% | 18.4µM* | -3.0
O=C(Nc1nc(-c2ccccn2)cs1)c1ccc(Cl)s1 | 5.2% | ? | 2.59µM* | -2.0
Cc1ccc(N2CCN(C(=O)C3CCCN(c4ncnc5c4nc4n5CCCCC4)C3)CC2)c(C)c1 (configuration not stated) | -0.4% | 11.1% | 0.0% | -0.7
O=S(=O)(Nc1cccc2cccnc12)c1ccc(S(=O)(=O)N2CCCC2)cc1 | ? | -10.3% | 5.17µM* | -1.6
CCn1cc(C(=O)OCC(=O)OC2CC(C)CCC2C(C)C)c(=O)c2ccc(C)nc21 (configuration not stated) | 0.2% | ? | 20.6µM* | -1.0
COc1cccc(N2CCN(c3c4c(nc5ncnn35)CCC4)CC2)c1 | -0.8% | -7.8% | 13µM* | -2.7
CC1(C)SC(=S)N(/N=C/c2ccc(O)cc2)C1N(O)C(=O)Nc1ccc([N+](=O)[O-])cc1 (configuration not stated) | 10.2% | ? | 16.4µM* | 0.2
CCOC(=O)CSc1nc2ccccc2c(=O)n1Cc1ccco1 | 10.0% | ? | 4.2% | 1.9
COC(=O)Cn1c(SCCOc2ccccc2Cl)nc2ccccc21 | 3.2% | -9.7% | 23.1µM* | nt
O=C(NN1C(=O)C2C(c3ccccc3)C=CC(c3ccccc3)C2C1=O)c1cccc(Br)c1 (configuration not stated) | 11.2µM* | 6.8% | -8.3% | -0.4
COc1ccccc1C(=O)NCCC(=O)Nc1ccc(S(=O)(=O)Nc2ncccn2)cc1 | -0.5% | -3.3% | 1.7% | 0.7
Cc1cccc(N2CCN(C(=O)C3CCCCC3)CC2)c1C | -0.9% | 9.5% | -14.7% | -1.7
C=C1C(=O)O[C@@H]2[C@H]1[C@@H](OC(=O)/C(C)=C/C)C/C(C)=C\C(=O)/C=C(\C)[C@@H]2O | ? | ? | 20.6µM* | -0.9
Cc1cc(=O)[nH]c2nnc(SCC(N)=O)n12 | 0.4% | -11.3% | nt | nt
Cc1cc(C)c(-n2c(SCc3nc4ccccc4s3)n[nH]c2=O)c(C)c1 | -0.3% | -21.1% | 16.4µM* | 0.7
O=C(Nc1ccc(Oc2ccc(NC(=O)Nc3ccc([N+](=O)[O-])cc3)cc2)cc1)Nc1ccc([N+](=O)[O-])cc1 | -0.7% | ? | 16.4µM* | -5.9
Cc1cccc(C(=O)Nc2ccc(N3CC=C(c4ccccc4C)CC3)c(C(=O)O)c2)c1 | -0.7% | 1.4% | nt | nt
COc1ccccc1-c1nn(-c2ccccc2)cc1C(=O)N1CCc2ccccc2C1 | 4.7% | ? | 20.6µM* | -0.3
Cc1ccccc1OCCOC(=O)c1cc(S(=O)(=O)N2CCCCC2)ccc1N1CCOCC1 | -0.3% | -6.3% | 16.4µM* | -3.3
CCC(=O)N1CCN(c2ccnc3cc(Cl)ccc23)CC1 | 0.3% | 0.4% | ? | 2.9
Cc1nc(-c2ccc(S(=O)(=O)N3CCN(Cc4ccccc4)CC3)s2)cs1 | -0.1% | 3.3% | 16.4µM* | 0.7
COc1ccc(C(NC(C)=O)c2cc(Cl)c3cccnc3c2O)cc1OC (configuration not stated) | -0.2% | -8.0% | ? | 1.2
Cc1cc(Cl)ccc1NC(=S)NCCC(c1ccccc1)c1ccccc1 | 3.4% | ? | 15.8µM* | -0.9
COc1ccc(OC)c(C2=NS(=O)(=O)N(C)C(C(=O)Nc3ccc(F)cc3F)=C2)c1 | 0.4% | ? | 14.6µM*! | -1.9

From PubChem
